ERG-DNA inh: inhibitors of human ERG Ets domain-DNA interaction | AID 624246 | Potency, µM (titrated, usually from 76.9 µM), most hits filed as inhibitors | P11308 | fluorescence polarization, His-ERG Ets domain / labelled DNA | 370,000 tested, 0.028% active; active = well fitted inhibition curve with a large enough effect in the polarisation, with a control signal flat; inconclusive = small, poorly fitted or top-dose-only effect, or effect the other way, or a change in a side signal; inactive = no such curve, though single readings can be large or run the other way; the % refers to the polarisation;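 also: polarization taken with two DNA probes labelled with fluorescein and Texas red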
Target sequence (P11308 whole entry, looked up, the tested form may be a part): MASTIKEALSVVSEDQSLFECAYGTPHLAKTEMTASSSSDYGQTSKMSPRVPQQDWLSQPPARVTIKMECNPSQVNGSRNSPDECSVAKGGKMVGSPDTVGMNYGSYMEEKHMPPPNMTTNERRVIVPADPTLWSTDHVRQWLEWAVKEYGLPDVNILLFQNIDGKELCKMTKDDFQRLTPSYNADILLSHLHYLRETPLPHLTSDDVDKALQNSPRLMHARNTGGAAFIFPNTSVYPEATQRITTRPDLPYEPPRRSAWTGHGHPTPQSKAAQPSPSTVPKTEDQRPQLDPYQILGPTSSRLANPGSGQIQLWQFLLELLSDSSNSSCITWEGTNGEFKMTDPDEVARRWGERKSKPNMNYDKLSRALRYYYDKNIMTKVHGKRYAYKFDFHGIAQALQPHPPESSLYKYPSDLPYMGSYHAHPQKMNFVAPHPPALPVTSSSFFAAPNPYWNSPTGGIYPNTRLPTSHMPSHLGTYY
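His-tagged ERG Ets domain (1 uM in the protein solution; 300mM KCl, 50mM Tris-HCl, 1mM EDTA, 1mM DTT, pH 7.5) received compound, then a probe mix of 5 nM fluorescein-DNA and 100nM Texas-615-DNA. Fluorescence polarization was read for both dyes.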
FUS suppressor: FUS proteinopathy suppression in yeast | S. cerevisiae FUS-expressing, growth rescue, OD600, 24 h | AID 1347120 | 390,000 tested, 0.24% active | Potency, µM (titrated, usually from 76.6 µM), actives largely listed as activators; also: nearly all actives have a fitted effect of over 55% in size
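Galactose (2%) drives FUS expression in yeast precultured in raffinose; seeding density OD 0.005. Test compounds incubated 24hr at 30C and 99% humidity before absorbance at 600 nm was measured.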
aSyn yeast inh: alpha-synuclein toxicity inhibition in yeast. Yeast expressing alpha-synuclein, growth rescue, BacTiter-Glo, 24 h. Potency, µM (series often up to 46.1 µM), actives largely listed as activators. 370,000 tested, 0.14% active; also: nearly all actives have a fitted effect of over 65% in size
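Readout is rescue of growth in alpha-synuclein-expressing yeast, so inhibitors of toxicity appear as activators. Growth after 24 hr at 30 deg C in galactose medium is quantified by luminescence.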
TDP-43 yeast inh: inhibitors of TDP-43 toxicity in yeast; TDP-43 expressing yeast growth rescue, BacTiter-Glo, 24 h; Potency, µM (top dose mostly 46.1 µM), most hits filed as activators; 410,000 tested, 1.8% active; also: nearly all actives have a fitted effect of over 50% in size
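Readout is BacTiter-Glo luminescence of cell growth, so inhibitors register as activators. TDP-43-expressing yeast at OD600=0.02 in galactose medium, after raffinose pregrowth to mid-log, were incubated with compound for 24 hr at 30 deg C.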
Mito fusion yeast: inhibitors of mitochondrial division or activators of mitochondrial fusion | S. cerevisiae fusion-defective mutant growth rescue, CellTiterGlo 48 h | Potency, µM (highest dose often 46.1 µM), actives largely listed as activators | 320,000 tested, 0.23% active | AID 485298; also: nearly all actives have a fitted effect of over 45% in size
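Compounds are tested for their ability to restore growth of mitochondrial fusion-defective yeast strains at non-permissive 37C in YPEG medium over 48 hours. Viability is quantified by luciferase luminescence.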
Abeta yeast res: compounds reversing amyloid beta toxicity in yeast. yeast expressing A-beta42, growth rescue, OD600, 48 h; response scale: 0% DMSO, 100% iron-clioquinol control. Potency, µM (series often up to 46.1 µM), actives largely listed as activators. 410,000 tested, 0.063% active; also: nearly all actives have a fitted effect of over 55% in size
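Growth rescue measured by 600 nm absorbance after 48 h yeast culture at 30 C with compound. Values normalized between DMSO and an equimolar ferric chloride plus clioquinol control.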
Numbers stand for hits; n = inactive; u = inconclusive; x = not tested or not shown; [ ] = another dose, or the depositor's remark. Hits are enriched below; roughly 2.2% of the tested compounds scored in any of these assays. Unless noted, calls follow the shape of the dose curve; as a rule, active = well fitted curve in the direction sought with a large enough effect; inconclusive = small, poorly fitted or top-dose-only effect, or another doubt; inactive = no such curve, though single readings can be large; an effect the other way counts as inactive or inconclusive.

SMILES	ERG-DNA inh	FUS suppressor	aSyn yeast inh	TDP-43 yeast inh	Mito fusion yeast	Abeta yeast res
O=c1c2c3c(sc2nc2n1CCCS2)CCCC3	n	n	n	18µM	n	n
CCC1CN(C(=O)Nc2ccccc2C(F)(F)F)c2ccccc2S1 (centres undefined)	n	n	x	n	x	n
Cc1cccc(C(=O)N2CCC(=O)N([C@H](COCc3cccc(Cl)c3)Cc3ccccc3)CC2)c1	x	u	u	35µM	x	n
Cc1ccc2nc(N/N=C\c3ccc([N+](=O)[O-])o3)nc(-c3ccccc3)c2c1	n	n	n	n	n	n
CN(C)c1ccc(/C=C/c2cc[n+](C)c3ccc4ccccc4c23)cc1	x	x	n	x	x	x
CSc1ccc(-c2cc3c(c4c2ccn4C)C2CCC3O2)cc1 (centres undefined)	x	n	u	25µM	x	n
COc1cc(C=C(c2nc3ccccc3s2)c2nc3ccccc3s2)ccc1O	n	n	n	n[0.397 µM]	16µM	n
O=C(COc1ccc2c3c(c(=O)oc2c1)CCCC3)N1CCN(c2ccc(F)cc2)CC1	n	n	n	n	n	n
CSc1nc(-c2ccccc2F)c(C#N)c(=O)n1C	n	n	n	20µM	n	n
O=C(Cc1cccc(NC(=O)C2CCN(C(=O)C3CCCCC3)CC2)c1)Nc1cccc(C(=O)N2CCOCC2)c1	n	n	n	n	x	n
COCCn1c(-c2ccccc2)c(C)n2c3c(=O)n(C)c(=O)n(C)c3nc12	n	n	n	n	x	n
Cc1ccc(-n2ncc3c(NC4CCCC4)ncnc32)cc1	n	n	x	1.3µM	x	n
Cc1cccc(C)c1NC(=O)c1ccc2nc(CCc3ccccc3)oc2c1	n	n	x	12.6µM	x	n
Cc1ccc(-c2nc3cccnc3s2)cc1NS(=O)(=O)c1cccs1	n	n	n	11µM	u	n
CCCN1CCCc2cc(CN(CCCN3CCOCC3)C(=O)Nc3ccc(CC)cc3)ccc21	n	n	x	n	x	n
COc1cccc(/C=C/c2ccc3cccc(O)c3n2)c1	n	n	18µM	u	n	u
CCN(CC)C(=S)SCC(=O)Nc1cccc(C(F)(F)F)c1	n	n	n	12.6µM	x	n
Cc1cc(NC(=O)Cn2nc(C)n3cccc3c2=O)ccc1Br	n	n	x	n	x	n
CCCc1ccc(NC(=O)C2CCCN(c3cnccn3)C2)cc1 (centres undefined)	n	n	u	31.6µM	u	n
COc1ccc(NC(=O)Cc2ccccc2)cn1	n	n	n	n	n	n
Cc1cccc(C(=O)N2CCC(=O)N([C@H](COCc3ccc(Cl)cc3)Cc3ccccc3)CC2)c1	x	u	n	16µM	x	n
COC(=O)c1ccc(NC(=S)NC(=O)C2CCC2)cc1	n	n	n	u	n	8.9µM
CCOc1ccc(CCNC(=O)c2nc(-c3cccc(F)c3)n3c2CCCCC3)cc1OCC	n	u	x	17.8µM	x	n
O=C(COC(=O)c1ccc2ncsc2c1)NCc1ccccc1Cl	n	n	n	20µM	x	n
Cn1ccc2c(-c3ccc(C(F)(F)F)cc3)cc3c(c21)C1CCC3O1 (centres undefined)	x	n	n	8.9µM	x	u
CCOC(=O)c1cn2nc(SCc3ccccc3)nc2nc1C	n	n	n	15.8µM	n	n
O=C(Nc1ccc(F)c(Cl)c1)C1CCCCC1	n	n	n	18µM	n	n
CCC(=O)c1cc2c(cc1NC(=O)c1ccccc1F)OCCO2	n	n	n	n	x	n
CC1(Cc2cccc(C(N)=O)c2)C(=O)Nc2c(Cl)cccc21 (centres undefined)	x	n	n	n	x	n
Cc1nc(-c2ccc(Cl)cc2)sc1CCNC(=O)C(=O)Nc1ccc(F)cc1F	n	n	x	n	x	n

Screening data (PubChem BioAssay)
